Measurements from the supplement of paper PMC13380429.

System: Vero E6 infected with SARS-CoV-2
Assay: inhibition of SARS-CoV-2 cytopathic effect; higher = more antiviral protection, active = above 15
Details: 48 h

Measured: inhibition of SARS-CoV-2 cytopathic effect

CC(C)(C)NCC(O)c1cc(Cl)c(N)c(C(F)(F)F)c1 (stereo not given) [mabuterol]
inactive: 1 nM -0.03% | 8.33 nM -0.53% | 100 nM 3.86% | 833.33 nM -1.18% | 10000 nM -0.72%

C[N+]1(C)CCC(=C(c2ccccc2)c2ccccc2)CC1 [diphemanil]
inactive: 1 nM -0.26% | 8.33 nM -0.4% | 100 nM -0.53% | 833.33 nM 2.17% | 10000 nM 2.09%

COc1ccc(C2=N[C@@H](c3ccc(Cl)cc3)[C@@H](c3ccc(Cl)cc3)N2C(=O)N2CCNC(=O)C2)c(OC(C)C)c1 [nutlin-3]
inactive: 1 nM 1.71% | 8.33 nM 1.61% | 100 nM 5.23% | 833.33 nM 5.08% | 10000 nM 3.38%

O=Nc1c(O)[nH]c2c(Cl)c(Cl)ccc12
inactive: 1 nM -0.18% | 8.33 nM -0.08% | 100 nM -2.11% | 833.33 nM -0.54% | 10000 nM -3.64%

CCOc1nc2cccc(C(=O)O)c2n1Cc1ccc(-c2ccccc2-c2nnn[nH]2)cc1 [candesartan]
inactive: 1 nM -1.63% | 8.33 nM -2.91% | 100 nM -3.25% | 833.33 nM -3.84% | 10000 nM -1.38%

Cc1cc(C)c(S(=O)(=O)Nc2cccc(C(F)(F)F)c2)c(C)c1
inactive: 1 nM -1.28% | 8.33 nM 1.26% | 100 nM 1.15% | 833.33 nM 1.42% | 10000 nM 2.48%

Cc1ccc([N+](=O)[O-])cc1S(=O)(=O)N(C)C
inactive: 1 nM -1.97% | 8.33 nM -4.63% | 100 nM -0.38% | 833.33 nM -0.5% | 10000 nM -0.2%
